Screens: PubChem BioAssay, several laboratories
An excerpt weighted towards active compounds, which were near 6.9% of everything screened.
JNK3 inh: JNK3 kinase activity inhibitors, primary screen, biochemical, human, purified enzyme; inhibition, % at 8 µM; HTS; 0.61% of 60,000 active; Mitogen-activated protein kinase 10 (Homo sapiens), P53779; in the data active = inhibition above about 17%;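 also: 0% = DMSO and 100% = reference inhibitor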
M1 antag: antagonists of rat M1 muscarinic receptor | Muscarinic acetylcholine receptor M1 (Rattus norvegicus), P08482 | CHO-M1 cells, Fluo-4 calcium, ACh EC80 antagonist mode; hits give low values | B-score at 10 µM | 3.4% of 64,000 active;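 active = calcium fluorescence response, raw or row-and-column corrected B-score, differing from the plate sample mean either way at a set confidence level, mostly lower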
M1 ag: M1 muscarinic receptor agonists, primary screen, CHO-M1 cells, Fluo-4 calcium, agonist mode; Muscarinic acetylcholine receptor M1; Fluo-4 calcium fluorescence; hits give high values; B-score at 10 µM; 3% of 64,000 active; AID 626, 2007;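 active = fluorescence rise, raw or as B-score row- and column-corrected plate score, outside the 99.7% band of its plate's samples, either direction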
Her2 expr inh: inhibitors of Her2 protein expression, primary screen, SKBR-3 cells, AlphaScreen, 66K library; AID 645, 2007; Receptor tyrosine-protein kinase erbB-2 (Homo sapiens), P04626; 0.69% of 65,000 active; HER2 level % of control, % at 10 µM; SKBR-3 HER2 protein level, 18-24 h; hits give low values;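 active = HER2 level under 5% of the carrier-only control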;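 also: 100% = DMSO carrier and 0% = 500 nM PU-H71 HSP90 inhibitor; lower value means stronger loss of Her2 protein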
FXIIa mix inh: human factor XIIa inhibitors, primary screen, biochemical, pooled compound mixtures, fluorogenic substrate | Coagulation factor XII (Homo sapiens), P00748 | purified FXIIa | inhibition, % at 5 µM | 0.2% of 62,000 active;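 also: 0% = enzyme without compound and 100% = no enzyme blank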
FXIa mix inh: FXIa protease inhibitors in compound pools, primary screen, biochemical, 10-compound mixtures. Coagulation factor XI (Homo sapiens), P03951. purified FXIa, fluorogenic substrate, pooled mixtures. inhibition, % at 5 µM. 0.19% of 62,000 active. AID 680, 2007;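 also: each value is inhibition by a whole ten-compound pool holding the compound; 0% = enzyme with no mixture and 100% = wells lacking enzyme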
M1 antag conf: rat M1 muscarinic receptor antagonists, confirmation, CHO cells, Fluo-4 calcium, duplicate | AID 677, 2007 | ACh EC80 antagonism; hits give low values | calcium response (max-min fluorescence) at 10 µM | shares compounds with M1 antag | 43% of 1,700 active;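 active = calcium response below the same-plate mean of wells given acetylcholine alone at its 80%-effect dose, minus 3 SD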;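 also: raw fluorescence intensity difference in arbitrary instrument units and not normalized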
mGluR4 antag: human mGluR4 response to M1 antagonist hits, M1 allosteric modulator project, cell-based, antagonist mode, secondary assay 1 | shares compounds with M1 antag | CHO-mGluR4 calcium flux, Fluo-4 fluorescence, glutamate EC80; hits give low values | fluorescence response (max-min) at 10 µM | 0.9% of 1,700 active;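 active = fluorescence response below the plate's average for near-maximal glutamate wells, less 3 SD of those wells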;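 also: raw unnormalized fluorescence span taken in the window right after glutamate addition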
* hit, by the source's call; . = not tested or not shown. Rule as the data show it, unless noted: active = inhibition above about 20% (passing the limit was not always enough); inactive = the rest.

SMILES	JNK3 inh	M1 antag	M1 ag	Her2 expr inh	FXIIa mix inh	FXIa mix inh	M1 antag conf	mGluR4 antag
O=C(NCCc1ccccc1)c1cccnc1N1CCCCCC1	5	-0.31	0.9	112	-6	11	.	.
COC(=O)C1=C(C)NC(=O)NC1c1ccc(OCC(=O)N2CCCCC2)cc1 (stereo not given)	1	0.16	0.61	79	3	4	.	.
O=C(c1ccco1)N1CCCN(C(=O)c2ccco2)CC1	3	0.46	0.04	117	3	6	.	.
CN1CCN(CCC(=O)N2c3ccccc3Sc3ccc(Cl)cc32)CC1	-1	-11*	0.21	101	.	.	268*	255
COc1ccc(NC(=O)C2CCCN2S(=O)(=O)c2cccc3cccnc23)c(OC)c1 (stereo not given)	9	1.3	-0.11	79	3	-2	.	.
CCOc1ccc2nc(N3CCC(C(=O)N4CCN(c5ccccn5)CC4)CC3)sc2c1	1	-2.4*	0.87	78	12	4	411	198
CCOC(=O)C1=C(C)NC(=O)NC1c1ccc(N(C)C)cc1 (stereo not given)	4	-0.27	0.52	85	10	1	.	.
CC(C)CC(c1nnnn1C(C)(C)C)N1CCN(C2CCCC2)CC1 (stereo not given)	0	-4.4*	0.17	108	-6	-1	477	212
CC1=CC(C)(C)N=C(Nc2ccc(C)cc2)S1	0	-5*	-0.13	102	-2	7	275*	218
Cc1ccc(NC(=O)c2cc(NC(=O)c3ccco3)ccc2N2CCCCC2)cc1	9	0.44	-0.093	86	.	.	.	.
COc1ccccc1C1CC(c2ccc(C)cc2)Nc2ncnn21 (stereo not given)	-3	0.1	-0.31	111	11	11	.	.
COCCn1c(SCc2cccnc2)nnc1-c1ccco1	-5	-3*	0.00022	91	0	-9	664	234
COc1ccc(/C(CC2(O)C(=O)Nc3ccccc32)=N\O)cc1 (stereo not given)	3	-2.5*	0.37	107	-13	10	585	233
Cc1cccc(NC(=O)Cn2cccc2)c1	-3	0.046	-0.64	99	0	1	.	.
CCCc1cc(=O)oc2cc(C)cc(OCc3nn[nH]n3)c12	3	0.27	0.24	60	1	-6	.	.
COCCN(C(=O)COc1ccccc1)c1nnc(-c2cccnc2)s1	4	-2.7*	-0.34	85	6	1	560	181
O=C(CN1CCOCC1)N1CCN(S(=O)(=O)c2ccccc2)C1c1ccccc1 (stereo not given)	6	0.39	0.41	84	18	10	.	.
COc1ccc(N=C2C(=O)Nc3ccccc32)cc1	-1	-4.4*	1.7	112	2	3	700	197
CCN1CCN(c2cc(C)c3cc(NC(=O)c4ccc5c(c4)OCO5)ccc3n2)CC1	-5	-2.6*	-0.036	37	5	17	502*	214
CCCCN(CC)CCNc1c(N2CCN(C(=O)OCC)CC2)c(=O)c1=O	4	-2.1*	-0.0065	91	4	6	608	234
CCOC(=O)C1=C(C)NC(SCC(=O)Nc2nc(C)cs2)=C(C#N)C1c1cccs1 (stereo not given)	-2	0.036	0.014	49	.	.	.	.
CCOC(=O)C1=C(C)OC(N)=C(C#N)C1C1CCCCC1 (stereo not given)	7	1.4	-0.41	118	6	4	.	.
O=S(=O)(CCN1CCN(C(c2ccccc2)c2ccccc2)CC1)C(F)(F)F	-5	-3.8*	-0.38	-2.0*	12	8	387*	203
CCOC(=O)C(CC)n1cnc2c(nnn2-c2ccc(OC)cc2)c1=O (stereo not given)	4	0.019	-2.2	76	1	0	.	.
CCOC(=O)c1ccc(N=Cc2nc3ccccc3n2C)cc1	2	0.53	0.82	95	7	4	.	.
SMILES	JNK3 inh	M1 antag	M1 ag	Her2 expr inh	FXIIa mix inh	FXIa mix inh	M1 antag conf	mGluR4 antag
COc1ccc(C2CCCN2C(=O)Nc2ccc(F)cc2)cc1OC (stereo not given)	-5	0.57	-0.09	93	-17	4	.	.
CC1=C(C(=O)OC(C)C)C(c2ccccn2)n2ncnc2N1 (stereo not given)	-1	0.53	0.52	114	5	-1	.	.
CC(CC1C(C#N)=C(N)SC(N)=C1C#N)c1ccccc1 (stereo not given)	-19	0.13	-0.94	96	.	.	.	.
Clc1ccccc1OCCCCN1CCCC1	-3	-1.7*	-0.89	86	6	-5	454	186
Cc1cc(N2CCCN(C)CC2)nc2cc(Cl)ccc12	-1	-3.7*	-1.3	113	5	2	378*	259
CSc1cccc(NC(=O)CSc2nc3ccccc3o2)c1	2	-3.3*	-0.012	109	1	-5	577	272
O=C(CN1CCN(c2ncccn2)CC1)NCCC1=CCCCC1	.	0.99	0.1	121	10	0	.	.
CCN(CC)CCOc1ncnc2c1oc1ccccc12	-1	-1.6*	0.091	233	3	-3	584*	198
CCN1CCN(c2cc(C)c3cc(NC(=O)c4cncc(Br)c4)ccc3n2)CC1	.	-5*	-0.071	107	2	5	250*	228
CCc1cccc(C)c1NC(=O)CSc1nnc(-c2cc3cc(Br)ccc3o2)n1CC	2	-2.8*	-0.75	98	-4	0	584	246
CCN1CCCC1CNC(=O)CS(=O)(=O)Cc1nc(-c2ccccc2C)oc1C (stereo not given)	-3	-0.071	-1.6	90	7	7	.	.
Nc1nc(CN2CCOCC2)cs1	3	-0.83*	-0.013	141	33	1	555	261
CC(=O)Nc1ccc(CN2CCCCCCC2)cc1	-4	-1.9*	-0.25	100	4	4	488*	208
O=C(CN1CCN(C(c2ccccc2)c2ccccc2)CC1)N1CCOCC1	-2	-19*	-0.021	104	8	4	179*	246
CCCCn1c(SCC(=O)Nc2nnc(CC)s2)nc2ccccc2c1=O	-3	-7.8*	-0.71	114	5	-6	602	230
COc1ccc(OC)c(N=C2C(=O)Nc3ccccc32)c1	-9	0.34	-0.46	81	-19	6	.	.
